Sm TGR block: S. mansoni TGR enzyme inhibition | purified TGR, DTNB reduction, TNB absorbance 405 nm | Potency, µM (series often up to 114 µM), inactives show at the highest dose activity change, negative = inhibition, most hits filed as inhibitors | actives 3% (n = 360,000); note: potency is the fitted concentration of half-maximal effect; % is set by controls: 0 for no effect and ±100 for the full control effect; nearly all actives have a fitted effect of over 60% in size
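TGR 20 nM + NADPH 100 uM (dispensed conc.), cpd preinc 15 min RT; start with NADPH (500 uM addition) then DTNB (15 mM addition). Kinetic TNB absorbance, 405 nm filter. Four-parameter Hill fit across titration.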
Pf growth 96h: P. falciparum growth inhibition at 96 hour, primary screen for plastid delayed-death inhibitors; AID 504834; Potency, µM (top dose mostly 28.7 µM), for the others: top-dose activity change, negative = inhibition, actives largely listed as inhibitors; P. falciparum luciferase reporter growth, 96 h; actives 6.9% (n = 320,000); note: potency is the fitted concentration of half-maximal effect; % is set by controls: 0 for no effect and ±100 for the full control effect
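Luminescence readout: decreased luciferase signal marks inhibited growth of reporter-expressing P. falciparum in infected red cells (2% hematocrit, 0.05% parasitemia final), exposed to compound two generations (96 h, 37 C, 5% CO2).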
Pf growth 48h: P. falciparum growth inhibition at 48 hours (one generation); actives 5.9% (n = 310,000); P. falciparum luciferase growth in erythrocytes, 48 h; Potency, µM (top dose mostly 28.7 µM), for the others: at the top dose activity change, negative = inhibition, usual class: inhibitors; note: potency is the fitted concentration of half-maximal effect; % is set by controls: 0 for no effect and ±100 for the full control effect
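Compounds are pin-transferred into medium, infected erythrocytes (2% hematocrit, 0.1% parasitemia final) are added, and plates sit one parasite generation at 37 C in 5% CO2. Detection reagent is then added and luminescence measured.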
Shiga toxin inh: Shiga toxin inhibition; Vero cells, Shiga toxin protein synthesis inhibition reporter; inhibition, % at 38.7 µM; actives 9.2% (n = 290,000); in the data active = inhibition mostly above about 28%, no sharp cut-off; inactive = mostly below about 43%; note: 0% is about no effect
NS1 function inh: influenza NS1 inhibition. actives 0.4% (n = 270,000). Potency, µM (top dose mostly 46.1 µM), for inactives: at the top dose activity, positive = more growth. AID 2326; calls by dose curve; note: potency is the fitted concentration of half-maximal effect; actives are rising curves; nearly all actives have a fitted effect of over 50% in size
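Compounds were scored for reversing the slow growth caused by influenza A NS1 in S. cerevisiae, measured by optical density at 600 nm. Assay medium contained 2% galactose at pH 6.0; NS1-free yeast of the same strain were the positive control.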
CHX counter: affects cycloheximide protein synthesis inhibition readout, counter-screen; cell reporter, cycloheximide protein synthesis inhibition counterscreen; max response, %; actives 12% (n = 300,000); in the data active = max response mostly above about 13%, no sharp cut-off; inactive = mostly below about 14%; note: read at 38.3 µM for the half of the compounds with a filed dose; 0% is about no effect
The depositor's hits bear a star. In the library only some 21% were active in any assay of this set; here they are far more common. Unless noted, calls come from the whole dose curve; as a rule, active = well fitted curve in the direction sought with a large enough effect; inconclusive = small, poorly fitted or top-dose-only effect, or another doubt; inactive = no such curve, though single readings can be large; an effect the other way counts as inactive or inconclusive.

Screening CCOC(=O)c1ccc(NC(=O)c2c(NCc3cc(OC)c(OC)cc3OC)sc3c2CCCC3)cc1 returned Sm TGR block -16%.
Screening COCCCNC(=O)CS(=O)(=O)Cc1nc(-c2ccccc2C)oc1C returned Sm TGR block 50µM*, Pf growth 96h inconclusive, Pf growth 48h 26%, Shiga toxin inh 3, NS1 function inh -12% and CHX counter -6.
Cc1[nH]c2ccccc2c1C(=O)CN1CCC(C)CC1 was read as Sm TGR block inconclusive, Pf growth 96h -35%, Pf growth 48h -1%, Shiga toxin inh -10, NS1 function inh 3% and CHX counter -4.
`CN1CCN(CP(=O)(N2CCOCC2)N2CCOCC2)CC1` gave Sm TGR block -9%, Pf growth 96h -23%, Pf growth 48h -4%, Shiga toxin inh -8, NS1 function inh 5% and CHX counter -1.
Screening CCN(CC)C(=O)Cn1cnc2c1c(=O)n(C)c(=O)n2C returned Sm TGR block 8%, Pf growth 48h 9%, Shiga toxin inh 9, NS1 function inh 6% and CHX counter -1.
For O=C(CCC(=O)Nc1ccc(Cl)cc1)N/N=C/c1ccc2c(c1)OCO2 the results were Sm TGR block 1%, Pf growth 96h inconclusive, Pf growth 48h inconclusive, Shiga toxin inh -13, NS1 function inh -27% and CHX counter -2.
`O=C1c2ccccc2C(=O)c2ccccc21` gave Pf growth 96h 15µM* and Pf growth 48h inconclusive.
For Cc1cccc(N2CCN(C(=O)CCS(=O)(=O)c3ccc4c(c3)oc(=O)n4C)CC2)c1C the results were Sm TGR block -34%, Pf growth 96h 9.3µM*, Pf growth 48h 13µM*, Shiga toxin inh 16, NS1 function inh -10% and CHX counter -1.
For CCN(CC)S(=O)(=O)c1ccc(NN=C(C#N)C#N)cc1 the results were Sm TGR block 7.9µM*, Pf growth 96h inconclusive, Pf growth 48h inconclusive, Shiga toxin inh 13, NS1 function inh -23% and CHX counter 3.
C=CCN1C=CC(=C/C=C(/C#N)C(=O)OCC)C=C1 was read as Sm TGR block 2%, Pf growth 96h inactive, Pf growth 48h 444%, Shiga toxin inh 47, NS1 function inh 3% and CHX counter 34*.
For c1ccc(CNCCNCc2ccccc2)cc1 the results were Pf growth 96h inconclusive, Pf growth 48h -7%, Shiga toxin inh -4 and CHX counter -4.
Screening CCCCNC(=O)CCCN1C(=O)CCn2nc(-c3cccn3C)cc21 returned Sm TGR block 4%.
COc1ccc(NC(=O)Cn2c(=O)oc3cc(S(=O)(=O)N4CCCC4)ccc32)c(OC)c1 was read as Sm TGR block -17%, Pf growth 96h 6.6µM*, Pf growth 48h 3%, Shiga toxin inh 5, NS1 function inh -9% and CHX counter -2.
For COc1ccc(OCc2nc3c4c(ncn3n2)-c2ccccc2CC42CCCC2)cc1 the results were Sm TGR block -3%, Pf growth 96h 13µM*, Pf growth 48h inconclusive, Shiga toxin inh -14, NS1 function inh 8% and CHX counter 1.
`C1CCc2nc3c(nc2C1)CCCC3` gave Sm TGR block -3%, Pf growth 96h 0%, Pf growth 48h 19%, Shiga toxin inh -9, NS1 function inh 1% and CHX counter -1.
For CCC(=O)Nc1nc2ccccc2n1Cc1ccc(Cl)cc1 the results were Sm TGR block 0%, Pf growth 96h 106%, Pf growth 48h inconclusive, Shiga toxin inh 45, NS1 function inh -50% and CHX counter -2.
Screening CC(=O)Nc1ccc(OC(=O)N2CCCCC2)cc1 returned Sm TGR block -22%, Pf growth 96h inconclusive, Pf growth 48h 2%, Shiga toxin inh 80, NS1 function inh 4% and CHX counter 12*.
COc1ccccc1N1CCN(c2ccnc3cc(Cl)ccc23)CC1 was read as Sm TGR block -1%, Pf growth 96h 0.47µM*, Pf growth 48h inconclusive, Shiga toxin inh 3, NS1 function inh 9% and CHX counter -4.
`Cc1ccccc1-c1nnc(NC(=O)c2ccc(N3C(=O)CCC3=O)cc2)s1` gave Sm TGR block -11%, Pf growth 96h 9.3µM*, Pf growth 48h -26%, Shiga toxin inh -14, NS1 function inh -16% and CHX counter 1.
`CC(C)COC(=O)n1c(=O)oc2cc(S(=O)(=O)N3CCCCC3)ccc21` gave Sm TGR block 2%, Pf growth 48h 8.3µM*, Shiga toxin inh -12, NS1 function inh -15% and CHX counter -8.
Cc1cc(CNC(=O)COc2ccccc2)c2ccccc2n1 was read as Sm TGR block 3%, Pf growth 96h 38%, Pf growth 48h 8%, Shiga toxin inh 80 and CHX counter 17*.
For CCC(=O)Nc1nc2ccccc2n1Cc1ccccc1Cl the results were Sm TGR block 7%, Pf growth 96h 2.9µM*, Pf growth 48h 3.3µM*, Shiga toxin inh -3, NS1 function inh -1% and CHX counter 1.
COC(=O)C(N)Cc1ccc(O)cc1 (stereo unspecified) was read as Sm TGR block 10%, Pf growth 48h 6%, Shiga toxin inh -6, NS1 function inh 4% and CHX counter -7.
For Cc1ccc(C(OC(=O)c2ccco2)C(=O)NC(C)(C)C)cc1 (stereo unspecified) the results were Sm TGR block 9%, Pf growth 96h 0%, Pf growth 48h -4%, Shiga toxin inh 1, NS1 function inh -3% and CHX counter -1.
For O=C(COc1ccc(S(=O)(=O)N2CCOCC2)cc1)Nc1cccc([N+](=O)[O-])c1 the results were Sm TGR block -18%, Pf growth 96h 58%, Pf growth 48h inconclusive, Shiga toxin inh -6, NS1 function inh 2% and CHX counter -2.
`Cc1ccccc1Cn1cc(NC(=O)c2cc(-c3ccco3)on2)cn1` gave Sm TGR block -15%, Pf growth 96h -13%, Pf growth 48h 18%, Shiga toxin inh 61* and CHX counter 19.
`Nc1nc(Cl)nc2c1ncn2C1OC(CO)C(O)C1F` (stereo unspecified) gave Shiga toxin inh -10 and CHX counter -3.
For CC(C)(C)c1cc(Br)c(O)c(N=Nc2ccc(S(=O)(=O)N3CCOCC3)cc2)c1 the results were Sm TGR block -4%, Pf growth 96h 10µM*, Pf growth 48h 12µM*, Shiga toxin inh -3 and CHX counter -4.
COc1ccccc1C(=O)NCC(=O)OCC(=O)N1CC(C)OC(C)C1 (stereo unspecified) was read as Sm TGR block 2%, Pf growth 96h 12% and Pf growth 48h inconclusive.
Screening CCN1CCc2c(sc(NC(=O)c3ccc(C(=O)c4ccccc4)cc3)c2C(N)=O)C1 returned Sm TGR block 2%, Pf growth 96h inconclusive, Pf growth 48h inconclusive, Shiga toxin inh -11, NS1 function inh -3% and CHX counter -3.

Assay outcomes (PubChem)
